# In PubChem BioAssay:
# Unmarked numbers belong to inactive results. Where a call stands in place of a potency, no number is given. For some assays here: Potency and affinity values are given separately. The source made the active and inactive calls. Unless noted, how the calls were made is not given here.
# Experiments:
# [1] = antimalarial activity against Dd2 strain (AID 2302;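 active means growth inhibition above 50% at the single 2 µM test dose, taken to imply half-maximal potency below 2 µM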); conditions: P. falciparum Dd2 in RBCs, LDH growth readout, 72 h; at 2 µM; active compounds read high
# [2] = HepG2 cytotoxicity, primary screen, cytotoxicity control for P. falciparum antimalarial project, cell-based, ATP luminescence (AID 2303;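 active means inhibition above 50%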); conditions: HepG2 viability, 24-48 h, at 10 µM, active compounds read high
# [3] = molecular target: L-lactate dehydrogenase (Plasmodium falciparum (isolate CDC / Honduras)) (UniProt Q27743); experiment: PfLDH activity inhibition – cell lysate, 3D7 strain, counter-screen for P. falciparum growth inhibition project (AID 2304); conditions: P. falciparum 3D7 crude extract, LDH APAD/NBT absorbance; at 2 µM; active compounds read high
# Sequence of L-lactate dehydrogenase (Plasmodium falciparum (isolate CDC / Honduras)) (Q27743 whole entry, looked up): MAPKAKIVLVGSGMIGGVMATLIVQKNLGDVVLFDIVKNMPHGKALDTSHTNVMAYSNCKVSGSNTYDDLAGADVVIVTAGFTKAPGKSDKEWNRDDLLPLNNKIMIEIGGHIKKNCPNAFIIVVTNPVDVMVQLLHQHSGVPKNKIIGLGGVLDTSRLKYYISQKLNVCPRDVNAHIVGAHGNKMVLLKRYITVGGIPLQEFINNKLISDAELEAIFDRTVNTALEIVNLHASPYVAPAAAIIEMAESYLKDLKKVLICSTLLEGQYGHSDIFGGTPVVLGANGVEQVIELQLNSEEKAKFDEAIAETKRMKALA
# [4] = inhibition of 3D7 malaria parasite growth – strain 3D7 (AID 2306); conditions: P. falciparum 3D7 erythrocytic growth, LDH absorbance, 72 h; at 2 µM; active compounds read high
# [5] = molecular target: Calcium-dependent protein kinase 1 (Plasmodium falciparum (isolate 3D7)) (UniProt P62344); experiment: PfCDPK1 kinase inhibitors, biochemical, TCAMS library (AID 1159585; cut-off not given, nearly all actives have IC50 up to about 0.98 µM;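 further: inhibitors leave more ATP so luminescence rises with inhibition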); conditions: recombinant PfCDPK1, Kinase-Glo ATP depletion luminescence
# Sequence of Calcium-dependent protein kinase 1 (Plasmodium falciparum (isolate 3D7)) (P62344 whole entry, looked up): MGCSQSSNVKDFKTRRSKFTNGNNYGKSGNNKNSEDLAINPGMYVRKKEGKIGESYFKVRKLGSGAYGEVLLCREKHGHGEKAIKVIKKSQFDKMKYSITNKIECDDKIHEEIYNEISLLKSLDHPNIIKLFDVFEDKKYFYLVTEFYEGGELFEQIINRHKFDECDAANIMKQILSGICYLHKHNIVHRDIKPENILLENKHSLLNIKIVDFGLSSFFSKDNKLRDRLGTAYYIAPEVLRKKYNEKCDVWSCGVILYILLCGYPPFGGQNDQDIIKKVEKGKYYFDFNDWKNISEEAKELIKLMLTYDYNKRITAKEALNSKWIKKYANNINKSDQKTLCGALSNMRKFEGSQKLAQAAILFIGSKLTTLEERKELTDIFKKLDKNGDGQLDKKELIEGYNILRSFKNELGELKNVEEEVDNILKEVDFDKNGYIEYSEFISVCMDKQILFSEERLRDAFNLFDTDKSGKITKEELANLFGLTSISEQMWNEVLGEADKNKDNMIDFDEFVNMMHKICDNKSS
# [6] = molecular target: Plasmodium falciparum protein kinase 6 (PK6, PF3D7_1337100) (UniProt Q8IDW1); experiment: PfPK6 kinase inhibitors, biochemical, TCAMS library (AID 1159586); conditions: recombinant PfPK6, Kinase-Glo ATP depletion luminescence
# Sequence of Plasmodium falciparum protein kinase 6 (PK6, PF3D7_1337100) (Q8IDW1 1-305): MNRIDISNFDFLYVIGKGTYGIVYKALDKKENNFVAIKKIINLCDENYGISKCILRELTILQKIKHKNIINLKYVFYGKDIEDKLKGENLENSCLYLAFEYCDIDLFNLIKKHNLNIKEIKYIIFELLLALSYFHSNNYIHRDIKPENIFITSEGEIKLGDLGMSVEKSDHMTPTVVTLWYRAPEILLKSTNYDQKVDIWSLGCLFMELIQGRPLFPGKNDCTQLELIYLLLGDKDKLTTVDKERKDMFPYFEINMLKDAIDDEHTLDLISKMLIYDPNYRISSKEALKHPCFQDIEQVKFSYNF
# [7] = molecular target: Protein kinase 7 (PK7), Plasmodium falciparum 3D7 (PF3D7_0213400) (UniProt Q7YTF7); experiment: inhibition of Plasmodium PK7 catalytic activity – biochemical, TCAMS antimalarial set, Kinase-Glo luminescence (AID 1159587); conditions: recombinant PfPK7, Kinase-Glo ATP depletion luminescence
# Sequence of Protein kinase 7 (PK7), Plasmodium falciparum 3D7 (PF3D7_0213400) (Q7YTF7 1-343): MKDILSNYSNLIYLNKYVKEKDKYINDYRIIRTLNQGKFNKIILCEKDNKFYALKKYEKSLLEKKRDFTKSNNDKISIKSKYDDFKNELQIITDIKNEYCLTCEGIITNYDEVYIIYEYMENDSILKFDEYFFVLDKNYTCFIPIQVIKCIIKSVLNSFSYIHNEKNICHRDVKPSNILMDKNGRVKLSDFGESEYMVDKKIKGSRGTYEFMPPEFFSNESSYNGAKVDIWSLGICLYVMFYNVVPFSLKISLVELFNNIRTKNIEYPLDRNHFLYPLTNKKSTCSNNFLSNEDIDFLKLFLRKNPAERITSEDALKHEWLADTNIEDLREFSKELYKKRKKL
# [8] = molecular target: Calcium-dependent protein kinase 4 (Plasmodium falciparum (isolate 3D7)) (UniProt Q8IBS5); experiment: PfCDPK4 kinase inhibitors, biochemical, TCAMS library (AID 1159588; cut-off not given, nearly all actives have IC50 up to about 0.91 µM); conditions: recombinant PfCDPK4, Kinase-Glo ATP depletion luminescence
# Sequence of Calcium-dependent protein kinase 4 (Plasmodium falciparum (isolate 3D7)) (Q8IBS5 whole entry, looked up): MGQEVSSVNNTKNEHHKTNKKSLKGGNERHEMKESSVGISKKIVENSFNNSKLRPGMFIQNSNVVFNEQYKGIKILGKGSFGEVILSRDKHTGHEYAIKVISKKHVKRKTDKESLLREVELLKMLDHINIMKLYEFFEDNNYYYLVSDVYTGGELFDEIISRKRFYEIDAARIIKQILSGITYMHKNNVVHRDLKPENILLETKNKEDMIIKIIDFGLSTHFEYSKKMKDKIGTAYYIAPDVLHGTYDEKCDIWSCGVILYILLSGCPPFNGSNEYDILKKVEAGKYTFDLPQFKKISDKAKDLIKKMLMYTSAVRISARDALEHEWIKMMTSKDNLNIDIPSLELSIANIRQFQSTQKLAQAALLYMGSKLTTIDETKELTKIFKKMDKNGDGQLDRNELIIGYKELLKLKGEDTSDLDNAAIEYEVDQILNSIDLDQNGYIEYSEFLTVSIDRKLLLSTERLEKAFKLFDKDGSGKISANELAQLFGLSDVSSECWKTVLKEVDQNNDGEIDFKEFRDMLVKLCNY
Structure (SMILES),growth inhibition [1],inhibition [2],inhibition [3],growth inhibition [4],outcome [5],outcome [6],outcome [7],outcome [8]
COc1ccc(NC(=O)c2ccc(NC(=O)c3ccc(Cl)cc3)cc2)cc1N1CCN(C)CC1,40%,23%,-8%,98% (active),inactive,inactive,inactive,inactive
O=S(=O)(NCCN1CCCC1)c1ccc(-c2cccc(CNCc3ccc(F)cc3)c2)s1,50% (active),48%,4%,99% (active),inactive,inactive,inactive,inactive
COc1ccccc1NC(=O)Nc1ccc(-c2ccc(-c3nc4ccc(C(F)(F)F)cc4[nH]3)cc2)cc1,61% (active),52% (active),3%,101% (active),inactive,inactive,inactive,inactive
Cc1ccc2c(OCCN3CCC(Cc4ccc5c(c4)NC(=O)CO5)CC3)cc(F)cc2n1,21%,24%,-2%,89% (active),inactive,inactive,inactive,inactive
Cc1cccc2[nH]c(-c3cccc(-c4ccc(NC(=O)c5ccncc5)cc4)c3)nc12,74% (active),34%,-5%,98% (active),inactive,inactive,inactive,inactive
Cc1ccc(F)cc1S(=O)(=O)N1CCCCC(c2ccc(C(F)(F)F)cc2)=N1,75% (active),8%,7%,82% (active),inactive,inactive,inactive,inactive
c1ccc(-c2csc(Nc3nc4cc5c(cc4s3)OCO5)n2)nc1,99% (active),46%,-3%,81% (active),inactive,inactive,inactive,inactive
Cc1cccc(C(O)CNc2ccnc(Nc3cccc(-c4csc(C)n4)c3)n2)c1 (stereo not given),88% (active),29%,2%,99% (active),inactive,inactive,inactive,inactive
CC(C)CN(c1nc(C(=O)NNC(=O)[C@H](CC2CC2)NC(=O)c2cc3cc(OCCN4CCCCC4)ccc3o2)cs1)C1CC1,98% (active),2%,-4%,97% (active),inactive,inactive,inactive,inactive
CS(=O)(=O)CCNCc1cccc(-c2cc3c(Nc4ccc5c(cnn5Cc5ccccc5)c4)ncnc3s2)c1,101% (active),36%,2%,101% (active),inactive,inactive,inactive,inactive
NC(N)=NN=Cc1c2ccccc2c(Cl)c2ccc(Cl)cc12,89% (active),97% (active),8%,98% (active),inactive,inactive,inactive,inactive
CC[C@H](C)CNC(=O)c1cccc(-c2ccc(CN3CCC(N4CCCC4)CC3)cc2)n1,82% (active),41%,-2%,101% (active),inactive,inactive,inactive,inactive
COc1ccc(CN2CCC(NCc3cccc([N+](=O)[O-])c3)CC2)cc1,3%,6%,2%,92% (active),inactive,inactive,inactive,inactive
COC(=O)c1ccc(N2CCN(CCCCNC(=O)c3ccc(NC(=O)c4ccc(Cl)cc4)cc3)CC2)c(OC)c1,1%,11%,3%,82% (active),inactive,inactive,inactive,inactive
Cc1cc(Nc2ccnc(-c3ccc(Cl)cc3)n2)ccn1,23%,6%,-4%,94% (active),inactive,inactive,inactive,inactive
O=C(NCCCCCN1CCC(c2c[nH]c3ccccc23)CC1)Nc1ccc(I)c(Cl)c1,5%,88% (active),3%,99% (active),inactive,inactive,inactive,inactive
CCc1nnc2sc(-c3cccc(NC(=O)c4ccc(OC)c(Cl)c4)c3)nn12,55% (active),3%,-2%,92% (active),inactive,inactive,inactive,inactive
Cc1cccc2[nH]c(-c3cccc(-c4cccc(NC(=O)C(C)CN5CCN(C)CC5)c4)c3)nc12 (stereo not given),99% (active),17%,1%,99% (active),inactive,inactive,inactive,inactive
COc1cc([N+](=O)[O-])ccc1NC(=O)Nc1ccc(OC(F)(F)F)cc1,72% (active),14%,3%,84% (active),inactive,inactive,inactive,inactive
COc1ccc(-c2cc(C(=O)Nc3ccc(CCCN(C)Cc4ccc(OC)c(OC)c4)cc3)c3ccccc3n2)cc1,47%,40%,-3%,92% (active),inactive,inactive,inactive,inactive

Structure (SMILES),growth inhibition [1],inhibition [2],inhibition [3],growth inhibition [4],outcome [5],outcome [6],outcome [7],outcome [8]
CN(C)Cc1ccc(-c2cc3ncnc(Nc4ccc(OCc5cccc(F)c5)c(Cl)c4)c3s2)[nH]1,87% (active),53% (active),6%,99% (active),inactive,inactive,inactive,inactive
Cc1cccc2[nH]c(-c3ccc(-c4ccc(CN5CC(C)OC(C)C5)cc4)cc3)nc12 (stereo not given),96% (active),37%,3%,97% (active),inactive,inactive,inactive,inactive
Cc1cnc(Nc2ccccc2)nc1N[C@@H](CCCN)C(=O)Nc1ccccc1,0%,-2%,-1%,101% (active),inactive,inactive,inactive,inactive
COc1cc(-c2cc3cc(Cl)c(Cl)cc3[nH]2)ccc1C(=O)NCCC1CCCN1C (stereo not given),41%,20%,-5%,91% (active),inactive,inactive,inactive,inactive
CO/C(=C\C=C\c1cc2cc(Cl)c(Cl)cc2[nH]1)C(=O)NCCCN(C)CCN(C)c1ccccc1,59% (active),38%,0%,96% (active),inactive,inactive,inactive,inactive
CCn1cc2c3c(cc(C(=O)N[C@@H](Cc4ccccc4)[C@H](O)CNC4CCOCC4)cc31)N(C)S(=O)(=O)CC2,98% (active),-10%,0%,98% (active),inactive,inactive,inactive,inactive
O=C(Nc1cccc(-c2ccc(-c3nc4ccc(F)cc4[nH]3)cc2)c1)Nc1ccc(Cl)c(Cl)c1,49%,79% (active),3%,100% (active),inactive,inactive,inactive,inactive
Cc1cc(N)nc2ccc(-c3ccc(CCN)cc3)cc12,48%,31%,-4%,101% (active),inactive,inactive,inactive,inactive
CC(C)N1CCN(C(CN2CCN(CCCOc3cccc(F)c3)CC2)c2ccc(F)cc2)CC1 (stereo not given),38%,38%,0%,92% (active),inactive,inactive,inactive,inactive
O=C(Cn1c(CCc2cccc(F)c2F)cc(=O)c2ccccc21)N(Cc1ccc(-c2ccc(C(F)(F)F)cc2)cc1)C1CCN(CCO)CC1,84% (active),82% (active),0%,91% (active),inactive,inactive,inactive,inactive
c1ccc2c(CNc3nc(NCC4CCCCC4)nc4nc[nH]c34)cccc2c1,44%,-2%,-2%,89% (active),inactive,inactive,inactive,inactive
COc1cc2nc(NCCn3nc(C)cc3C)nc(NCCc3ccccc3)c2cc1OC,100% (active),28%,-3%,103% (active),inactive,inactive,inactive,inactive
CCC(C)(C)c1ccc(Oc2ccc(NC(=O)Nc3ccc(Cl)c(Cl)c3)cc2)cc1,97% (active),13%,-1%,98% (active),inactive,inactive,inactive,inactive
COc1ccc(CNCc2cccc(-c3csc(-c4nc5ccccc5[nH]4)c3)c2)cc1,22%,17%,-1%,100% (active),inactive,inactive,inactive,inactive
COc1ccc(CCNC(=O)c2ccccc2O)cc1-c1ccc(C(C)(C)C)cc1,96% (active),25%,0%,95% (active),inactive,inactive,inactive,inactive
CC(=O)Nc1ccc(CNCCc2ccc(NC(=O)c3cc(Cl)cc(Cl)c3)cc2)cc1,31%,10%,-1%,102% (active),inactive,inactive,inactive,inactive
CCOc1ccnc(=O)[nH]1,95% (active),-4%,5%,97% (active),inactive,inactive,inactive,inactive
CO/C(=C\C=C\c1cc2cc(Cl)c(Cl)cc2[nH]1)C(=O)NC1C[C@@H](C)N(C)[C@@H](C)C1 (stereo not given in full),57% (active),64% (active),1%,97% (active),inactive,inactive,inactive,inactive
CCOc1ccccc1C=CC(=O)Nc1ccc2nc(N3CCN(C)CC3)cc(C)c2c1,91% (active),16%,-1%,102% (active),inactive,inactive,inactive,inactive
Cc1cc(N[C@@H](Cc2ccccc2)C(=O)NCCc2ccccc2)nc(NCCc2ccccc2)n1,57% (active),-4%,-2%,100% (active),inactive,inactive,inactive,inactive
